Results as given in PubChem BioAssay (Tox21).
Records with an inconclusive call do not appear. Values without a mark were called inactive. The call rests on the fitted dose curve; in most records, active means well fitted activation curve with a large enough effect in the signal ratio in the repeat runs (not every such curve was filed as active); inconclusive means weak or mixed curves, or effect the other way; inactive means flat fitted curve, though single readings scatter; the % refers to the signal ratio.

Experiment: qHTS assay to identify small molecule agonists of the endoplasmic reticulum stress response signaling pathway (AID 1159516)
Conditions: ESRE-bla HeLa, ER stress beta-lactamase reporter, 5 h; series mostly up to 61 µM; activation: at the top concentration
In short: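 ER stress element reporter (bla) in HeLa. 1,500 cells/well, overnight attachment; 5 hr compound; 2 hr RT substrate; dual-emission fluorescence.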
On the % scale 0 is the no-effect control and ±100 the full control effect.

Row | SMILES | activation
1 | CCC(C)(C)C1CCC(O)CC1 (centres undefined) | 2.35%
2 | CC(CCc1ccc2c(c1)OCO2)NN (centres undefined) | -10.3%
3 | C1COCO1 | 3.51%
4 | CCCCCCCCCCCC(=O)[O][Sn]([CH2]CCC)([CH2]CCC)[O]C(=O)CCCCCCCCCCC | -9.92%
5 | CC(CCO)CCc1ccccc1 (centres undefined) | -0.289%
6 | CC1=NN(c2ccc(C(=O)O)cc2)C(=O)C1 | 2.35%
7 | C[N+](C)(C)CCOC(N)=O | -1.45%
8 | C=CC(=O)NCOCC(C)C | -2.5%
9 | NC(=O)Nc1ccc(Cl)c(Cl)c1 | -6.74%
10 | CO[C@H]1O[C@H](CO)[C@@H](O)[C@H](O)[C@H]1O | -0.0263%
11 | Brc1cc(-c2ccc(Br)c(Br)c2Br)cc(Br)c1Br | 4.67%
12 | O=Cc1c(Cl)cccc1Cl | 0.731% [at 78.8 µM]
13 | CCCCCCCCSCCO | -0.537%
14 | CCC(=O)OC/C=C/c1ccccc1 | -0.0395%
15 | C[Si]1(C)O[Si](C)(C)O[Si](C)(C)O1 | -2.73%
16 | Cc1oncc1C(=O)Nc1ccc(C(F)(F)F)cc1 | -2.19%
17 | Nc1c(I)cc(I)c(C(=O)N(CCC(=O)O)c2ccccc2)c1I | -7.13%
18 | CCCCCCCCCCCCCCCCBr | -3.14% [at 28.5 µM]
19 | NC(=O)Cn1c(=O)cc(CCN2CCN(c3nccc4sccc34)CC2)c2ccc(F)cc21 | 0.878%
20 | CC(C)(C)C(=O)O | 1.26% [at 78.8 µM]
21 | CC1=CC(=O)CC(C)(C)C1(O)/C=C/C(C)=C\C(=O)O (centres undefined) | 0.14%
22 | C=CCCCCCCCCCCCCCCCC | 3.12% [at 6.95 µM]
23 | CO/N=C1\CN(c2nc3c(cc2F)c(=O)c(C(=O)O)cn3C2CC2)CC1CN (centres undefined) | 9.3%
24 | CC(=O)OCC(=O)[C@@]12OC(C)(C)O[C@@H]1C[C@H]1[C@@H]3C[C@H](F)C4=CC(=O)C=C[C@]4(C)[C@@]3(F)[C@@H](O)C[C@@]12C | 0%
